Assay outcomes from PubChem.
DRD3 antagonist: antagonists of human D3 dopamine receptor; 2.5% of 360,000 active; D3R cells, DiscoveRx beta-arrestin luminescence, antagonist mode; stronger effect = lower value; max response, negative = inhibition, %; in the data active = max response below about -50%; inconclusive = no clear call, values can overlap the other calls; note: % is set by controls: 0 for no effect and ±100 for the full control effect
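Cells plated overnight at 1500 cells/well, then exposed to library compounds with dopamine controls for 90 minutes at 37 degrees C. DiscoveRx reagent added for 30–60 minutes at room temperature; luminescence read, quantitative HTS format.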
D3 ag: D3 dopamine receptor (human) agonism; P35462; D3R DiscoveRx beta-arrestin cells, luminescence, 90 min; max activation, %; 0.58% of 410,000 active; in the data active = max activation above about 30%; note: 0% is about no effect
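Agonist-mode cell screen: cells plated at 1500/well and incubated overnight at 37 °C, then exposed to library compounds for 90 min at 37 °C. Detection reagent was added for 30–60 min at room temperature, and luminescence was read.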
D1 agonist: activates the human D1 dopamine receptor; 1% of 360,000 active; HEK293 T-REx D1 cells, calcium flux, agonist mode; P21728; activation, % at 2 µM; in the data active = activation above about 30%; note: 0% is about no effect
Target sequence (P21728 whole entry, looked up): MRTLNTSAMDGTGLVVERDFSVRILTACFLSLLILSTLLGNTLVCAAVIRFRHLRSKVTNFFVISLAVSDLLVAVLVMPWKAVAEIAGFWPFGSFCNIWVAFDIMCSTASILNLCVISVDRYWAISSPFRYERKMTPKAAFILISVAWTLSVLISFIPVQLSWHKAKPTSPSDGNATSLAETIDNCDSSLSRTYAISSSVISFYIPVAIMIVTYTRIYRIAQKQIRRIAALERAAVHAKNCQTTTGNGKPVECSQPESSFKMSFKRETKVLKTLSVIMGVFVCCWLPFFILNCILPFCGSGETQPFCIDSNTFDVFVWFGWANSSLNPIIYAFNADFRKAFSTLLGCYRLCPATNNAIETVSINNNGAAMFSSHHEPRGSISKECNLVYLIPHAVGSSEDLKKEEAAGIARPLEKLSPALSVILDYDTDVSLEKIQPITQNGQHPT
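Agonism was scored from calcium flux recorded over 180 s (1 read/s) after pintool compound addition, following a 10-cycle baseline. Cells were inducible force-coupled HEK293 TREx D1, plated overnight at 30 C and loaded with no-wash calcium dye.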
D1 potentiator: human D1 dopamine receptor positive modulation. HEK293 TREx D1 cells, calcium flux, dopamine EC20 potentiation. potentiation, % at 10 µM. 0.036% of 360,000 active. AID 504651; in the data active = potentiation above about 30%; note: 0% is about no effect
D1 antagonist: antagonists of human D1 dopamine receptor. P21728. HEK293 TREx D1 cells, calcium flux, dopamine EC80; stronger effect = lower value. activity change, negative = inhibition, % at 10 µM. 3.2% of 360,000 active. AID 504652; in the data active = activity change below about -30%; note: % is set by controls: 0 for no effect and ±100 for the full control effect
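Tetracycline-induced HEK293 Trex D1 cells, force-coupled to calcium, dye-loaded; compounds added and read 180 s, then EC80 dopamine added and calcium flux tracked kinetically another 180 s.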
Numbers without * were called inactive; u = inconclusive; x = not tested or not shown; ! = repeats disagree. An excerpt weighted towards active compounds, which were near 6% of everything screened.

SMILES | DRD3 antagonist | D3 ag | D1 agonist | D1 potentiator | D1 antagonist
Cc1ccc(NC(=O)Cn2cnc3cc([N+](=O)[O-])ccc3c2=O)cc1 | -5 | -1 | 1 | 4 | -13
Cc1nc2ccc(S(=O)(=O)NC(C(=O)Nc3nccs3)C(C)C)cc2s1 (centres undefined) | 30 | -5 | 4 | -8 | 10
CN1CCN(C(=O)C2=C[C@@H](c3csc4ccccc34)C[C@@H](OCc3ccc(CO)cc3)O2)CC1 | -72* | -45 | 41* | -2 | -5
COc1cccc(CNC(=O)c2ccc(NC(=O)N3CCCCc4ccccc43)cc2)c1 | x | -6 | 1 | -2 | 0
Cc1ccc(NC(=O)c2c(C)oc3ncn(CC(C)C)c(=O)c23)nc1 | x | -11 | -1 | 0 | -14
CNCCC1Sc2ccccc2Oc2ccccc21 (centres undefined) | -4 | -12 | 81* | -8 | 11
CCOC(=O)CN1C(C(=O)c2ccccc2)=C(OC(=O)c2ccccc2)c2ccccc2S1(=O)=O | x | 49* | 4 | 0 | -11
CCOC(=O)c1ccc(NC(=S)Nc2ccc(C)cc2)cc1 | 1 | 1 | 2 | 10 | 1
CCc1ccc(Nc2ccc(C(N)=O)cc2[N+](=O)[O-])cc1 | -24 | 2 | 1 | -4 | -40*
C=CCNC(=O)C1CC(=O)N(c2ccc(OCC(=O)Nc3ccc(OC)cc3)cc2)C1 (centres undefined) | 0 | 2 | -1 | -1 | 16
O=C(/C=C/c1cn(CC(O)CN2CCCCC2)c2ccccc12)c1cccs1 (centres undefined) | -27 | -12 | 46* | -7 | 0
CCCc1cc(-c2[nH]ncc2-c2ccc3c(c2)OCCCO3)c(O)cc1OC | x | x | 37* | -1 | -27
CC(=O)Nc1sc(N/N=C/c2ccccc2)nc1-c1ccc(C)cc1 | 10 | 5 | 0 | -2 | 1
Cc1ccc(Cl)cc1N(C)C(=O)c1sc2nc3n(c(=O)c2c1C)CCCC3 | x | 8 | 0 | -5 | -4
O=C1N/C(=N/NC(=O)c2cccc3ccccc23)S/C1=C\c1ccccc1OCc1ccccc1 | -59* | 6 | 1 | -4 | -7
C=CCn1c(SCC(=O)c2c(N)n(CCC)c(=O)n(C)c2=O)nnc1-c1ccncc1 | 18 | 4 | 2 | -8 | -32*
COc1cccc(CC(=O)OCC(=O)NNC(=O)c2ccc(Br)cc2)c1 | -15 | -7 | 7 | x | -33*
CCCCN(C)CCCNC(=O)C1CCN(c2nc3ccc(CC)cc3s2)CC1 | x | -11 | 84* | 3 | -53*
N#Cc1ccc(NC(=S)/N=C(\N)c2ccccc2)cc1 | -20 | 4 | x | x | x
CC(=O)N1N=C(c2cccc(NS(=O)(=O)c3ccc(C)cc3)c2)CC1c1ccco1 (centres undefined) | -8 | 3 | 12 | -4 | -14
C=CCc1cc(Cl)ccc1OCCN(C)C | -55* | -55 | 6 | -14 | 13
CC(=O)Nc1ccc(NC(=O)c2cnn(-c3ccccc3)c2C2CCN(C(=O)OC(C)(C)C)CC2)cc1 | x | -5 | 2 | 0 | 1
COCCCNC(=S)NC1CC2CCCC(C1)N2Cc1cccs1 (centres undefined) | -26 | -30 | x | x | x
COc1cc(/C=C2\NC(=S)N(C)C2=O)ccc1O | 0 | 4 | 16 | -2 | -5
CCCOc1ccc(-c2nn(-c3ccccc3)cc2C2NC(=O)NC(C)=C2C(=O)OC)cc1C (centres undefined) | x | 12 | 7 | 1 | 10
SMILES | DRD3 antagonist | D3 ag | D1 agonist | D1 potentiator | D1 antagonist
COc1ccccc1C(=O)N(Cc1ccco1)Cc1ccccc1F | x | 4 | -1 | 0 | -22
CCc1ccccc1NC(=O)Cn1cc2c(n1)CCC(C)C2 (centres undefined) | x | 0 | -2 | 0 | 3
Cc1ccc(N2C(=O)CC(N3CCN(C4CCc5ccccc5C4)CC3)C2=O)cc1 (centres undefined) | -55* | -14 | 5 | -11 | -7
Cc1c(Cl)cccc1-c1ccc(/C=C(\C#N)c2nc3ccccc3[nH]2)o1 | x | -9 | 58* | -3 | 6
O=C1C2C3C=CC(CC3)C2C(=O)N1/N=C/c1ccccc1O (centres undefined) | -65* | 2 | 5 | -7 | 8
C=CCn1c(C)cc(C(=O)Cn2ncc(Cl)c(Cl)c2=O)c1C | -88* | -14 | 0 | -3 | 8
CCCN(C(=O)Cc1coc2cc(OC)ccc12)C1CCS(=O)(=O)C1 (centres undefined) | -52* | -8 | x | x | x
Cc1ccc(C)c(NC(=O)Nc2csc3c2CCCC3)c1 | x | -23 | 1 | 0 | 1
CN(CC(=O)Nc1ccccc1Cl)CC(=O)c1c(N)n(Cc2ccccc2)c(=O)n(C)c1=O | 7 | 6 | 2 | 9 | -32*
COc1ccc2c(c1)cc1c(=O)n(CC(=O)NC3CC3)nc(C)n12 | x | 3 | 1 | -9 | -10
COc1ccccc1C(=O)Nc1ccc(C(=O)N2CCCC2)cc1 | 27 | 2 | -3 | -10 | -71*
Cc1cc(=O)oc2cc(OCC(O)CN3CCc4ccccc4C3)ccc12 (centres undefined) | -55* | -22 | 0 | -6 | 24
Cc1ccc(SCc2c(C(=O)N/N=C/c3ccoc3)nnn2-c2nonc2N)cc1 | 7 | 5 | 3 | -18 | -45*
CCSc1ncc(Cl)c(C(=O)Nc2ccc(S(=O)(=O)Nc3nccc(C)n3)cc2)n1 | x | -14 | -2 | 0 | 0
COc1cc2[nH]c(C(=O)NCCc3ccccc3)cc2c(OC)c1OC | -61* | -15 | 1 | -5 | -2
COc1cc(NC(=O)Cc2cccs2)cc(OC)c1 | 15 | 4 | 2 | 15 | -33*
CC(=O)Nc1ccc(S(=O)(=O)N(C)CC(=O)NC2=NCCS2)cc1 | -4 | -3 | 2 | -8 | -31*
O=C(NCCOc1ccccc1Cl)C(=O)NCCOc1ccccc1Cl | -5 | 3 | 5 | -1 | -5
CCN1CCC(N2CCN(c3ccc(F)cc3)CC2)CC1 | 11 | 2 | 3 | -9 | -13
CCOC(=O)c1sc(C)c2c1NC1(CCCCC1)NC2=O | 4 | 47* | 2 | 3 | 1
CC(=O)c1c(C)n(-c2ccccc2)c2ccc(O)cc12 | 13 | 2 | 0 | -6 | -38*
O=C1c2ccccc2C(=O)C1c1ccc(F)cc1 | x | 62* | x | x | x
CC[C@]12c3[nH]c4ccccc4c3CCN1C(=O)C(CC(=O)NCCCN(C)C)C[C@@H]2C(=O)N1CCN(C(=O)C2CC2)CC1 (some centres undefined) | -59* | -8 | x | x | x
CCn1c(C(=O)N2CCC(C(=O)N3CCN(c4cccc(C)c4C)CC3)CC2)cc2sccc21 | x | 14 | 3 | -4 | -15
CCc1ccccc1NC(=O)CSc1ncc2c(n1)-c1ccccc1N(Cc1ccc(C)cc1)S2(=O)=O | x | 0 | 2 | -8 | -37*
Cc1ccc(-n2c(Cc3cccn3C)nnc2SCC(=O)Nc2ccc3c(c2)OCO3)cc1 | 50 | 79* | 1 | -2 | 2
CCCc1cc(=O)oc2c3c(ccc12)OCN(Cc1ccccc1OC)C3 | x | -3 | 11 | -1 | -9
CN1CCCN(Cc2nc(-c3ccc(Cl)cc3)no2)CC1 | -10 | 2 | 3 | 0 | -1
